Structures can show the parent of a compound that is named as a salt. ± gives the standard deviation or the standard deviation of the averaged measurements.
Key:
Conditions in all cases: 25 µM; exposure: 24-48 hpf
[1] = tested on: Danio rerio Tg(wt1b:EGFP) embryo, pronephros; experiment: glomerular separation, fold change vs DMSO control; higher = glomeruli further apart (abnormal)
How it was run: (§1)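 Using a Fiji macro, distances and angles were calculated from 16 reference points set by hand on maximum projections of pronephroi imaged dorsally (470 nm, 10 z-slices) in agarose-filled 96-well plates. The dechorionated Tg(wt1b:EGFP) zebrafish embryos had received 25 μM compound in 0.5% DMSO in HEPES-buffered E3 with 0.003% PTU from 24 to 48 hpf at 28.5°C. Values more than 2 SD from a feature's mean were excluded. Each feature appears as a fold change over the mean of DMSO-treated embryos from the same day.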

[2] = tested on: Danio rerio Tg(wt1b:EGFP) embryo, pronephros; experiment: glomerular width (mean of left and right), fold change vs DMSO control; higher = wider glomerulus
How it was run: as §1

[3] = tested on: Danio rerio Tg(wt1b:EGFP) embryo, pronephros; experiment: fraction of imaged embryos annotated as normal kidney; higher = less nephrotoxic; extreme values may be limits of the assay
How it was run: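 Dechorionated Tg(wt1b:EGFP) zebrafish embryos were exposed in 12-well plates to 25 μM compound in 0.5% DMSO, 5 mM HEPES-buffered E3 with 0.003% PTU, from 24 to 48 hpf at 28.5°C. Tricaine-anaesthetised larvae were oriented dorsally in agarose-filled 96-well plates, and pronephroi were imaged by widefield fluorescence (470 nm, 10 z-slices). Each embryo was manually annotated from maximum projections. The read-out is the fraction of embryos per treatment assigned to the normal-kidney category.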

[4] = tested on: Danio rerio Tg(wt1b:EGFP) embryo, pronephros; experiment: pronephric angle neck segment to proximal convoluted tubule (mean of left and right), fold change vs DMSO control; higher = larger pronephric angle
How it was run: as §1

Row | SMILES | glomerular separation [1] | glomerular width [2] | fraction of imaged embryos annotated as normal kidney [3] | pronephric angle neck segment [4]
1 | CC1(C)S[C@@H]2[C@H](NC(=O)[C@H](C(=O)O)c3ccsc3)C(=O)N2[C@H]1C(=O)O [Ticarcillin sodium] | 0.953 ± 0.36 | 1.01 ± 0.048 | 0.8 | 1.006 ± 0.0094
2 | COc1ccc2c(c1)c(CC(=O)O)c(C)n2C(=O)c1ccc(Cl)cc1 [Indomethacin] | 3.64 ± 1.7 | 0.781 ± 0.045 | 0 | 1.62 ± 0.03
3 | CC[C@H]1OC(=O)[C@H](C)[C@@H](O[C@H]2C[C@@](C)(OC)[C@@H](O)[C@H](C)O2)[C@H](C)[C@@H](O[C@@H]2O[C@H](C)C[C@H](N(C)C)[C@H]2O)[C@](C)(O)C[C@@H](C)/C(=N\OCOCCOC)[C@H](C)[C@@H](O)[C@]1(C)O [Roxithromycin] | 0.811 ± 0.45 | 1 ± 0.014 | 0.75 | 1.02 ± 0.03
4 | CN(C)[C@@H]1C(O)=C(C(N)=O)C(=O)[C@@]2(O)C(O)=C3C(=O)c4c(O)ccc(Cl)c4[C@@H](O)[C@H]3C[C@@H]12 [Demeclocycline hydrochloride] | 0.928 ± 0.36 | 0.999 ± 0.045 | 0.5 | 1.06 ± 0.013
5 | Cc1cnc(NC(=O)C2=C(O)c3ccccc3S(=O)(=O)N2C)s1 [Meloxicam] | 6.33 ± 2.2 | 0.678 ± 0.021 | 0 | 1.76 ± 0.0091
6 | COc1ccc2c(c1)c(CC(=O)OCC(=O)O)c(C)n2C(=O)c1ccc(Cl)cc1 [Acemetacin] | 1.28 ± 0.69 | 1.04 ± 0.027 | 0.917 | 1.08 ± 0.039
7 | O=C1NCCN1CCN1CCC(c2cn(-c3ccc(F)cc3)c3ccc(Cl)cc23)CC1 [Sertindole] | 1.45 ± 0.59 | 1.08 ± 0.022 | 0.833 | 0.949 ± 0.071
8 | CCCN(CCC)CCc1cccc2c1CC(=O)N2 [Ropinirole hydrochloride] | 1.34 ± 0.63 | 0.908 ± 0.044 | 0.75 | 0.991 ± 0.037
9 | CC(C)Nc1cccnc1N1CCN(C(=O)c2cc3cc(NS(C)(=O)=O)ccc3[nH]2)CC1 [Delavirdine] | 0.975 ± 0.41 | 1.16 ± 0.017 | 0.667 | 0.921 ± 0.045
10 | COc1nc(C)nc(Cl)c1NC1=NCCN1 [Moxonidine] | 1.07 ± 0.47 | 1.01 ± 0.011 | 1 | 0.96 ± 0.0097
11 | CC(=O)Nc1nnc(S(N)(=O)=O)s1 [Acetazolamide] | 0.751 ± 0.2 | 0.973 ± 0.029 | 0.917 | 0.9766 ± 0.0062
12 | CCCCN(CCCC)CCCOC(=O)c1ccc(N)cc1 [Butacaine] | 0.928 ± 0.47 | 0.939 ± 0.05 | 0.917 | 0.9912 ± 0.0092
13 | CCCCCCCN(CC)CCCC(O)c1ccc(NS(C)(=O)=O)cc1 (configuration not stated) [Ibutilide fumarate] | 0.897 ± 0.24 | 1.0672 ± 0.00094 | 1 | 0.961 ± 0.086
14 | COC(=O)N/N=C/c1c[n+]([O-])c2ccccc2[n+]1[O-] [Carbadox] | 1.17 ± 0.61 | 0.931 ± 0.063 | 0.833 | 1.13 ± 0.11
15 | CN(C)c1cc(NC(=O)CNC(C)(C)C)c(O)c2c1C[C@H]1C[C@H]3[C@H](N(C)C)C(O)=C(C(N)=O)C(=O)[C@@]3(O)C(O)=C1C2=O [Tigecycline] | 0.759 ± 0.22 | 1.03 ± 0.045 | 0.833 | 0.954 ± 0.02
16 | CC(=O)O[C@]1(C(C)=O)CC[C@H]2[C@@H]3C=C(Cl)C4=CC(=O)[C@@H]5C[C@@H]5[C@]4(C)[C@H]3CC[C@@]21C [Cyproterone acetate] | 1.2 ± 0.46 | 0.931 ± 0.028 | 0.917 | 0.977 ± 0.017
17 | O=C1NCC2(CCN(CCc3ccccc3)CC2)O1 [Fenspiride hydrochloride] | 1.24 ± 0.7 | 0.944 ± 0.024 | 0.833 | 1.09 ± 0.038
18 | NC(=O)c1cc[n+](CC2=C(C(=O)[O-])N3C(=O)[C@@H](NC(=O)[C@@H](c4ccccc4)S(=O)(=O)O)[C@H]3SC2)cc1 [Cefsulodin sodium salt] | 0.67 ± 0.22 | 1.08 ± 0.02 | 0.833 | 0.976 ± 0.034
19 | CCC(NC(C)C)C(O)c1ccc(O)c(O)c1 (configuration not stated) [Isoetharine mesylate salt] | 1.01 ± 0.56 | 1.074 ± 0.0074 | 0.75 | 1.01 ± 0.032
20 | CN1CCN(C(c2ccccc2)c2ccc(Cl)cc2)CC1 (configuration not stated) [Chlorcyclizine hydrochloride] | 1.13 ± 0.62 | 0.995 ± 0.017 | 0.917 | 0.966 ± 0.022
21 | CN(C)CCC=C1c2ccccc2CCc2ccccc21 [Amitryptiline hydrochloride] | 1.3 ± 0.62 | 0.973 ± 0.14 | 0.917 | 1.02 ± 0.072
22 | COc1ccc2[nH]c([S+]([O-])Cc3ncc(C)c(OC)c3C)nc2c1 (configuration not stated) [Omeprazole] | 1.15 ± 0.38 | 0.935 ± 0.073 | 0.667 | 1.1759 ± 0.00043
23 | CC(=O)OCC(=O)[C@@]12OC(C)(C)O[C@@H]1C[C@H]1[C@@H]3C[C@H](F)C4=CC(=O)C=C[C@]4(C)[C@@]3(F)[C@@H](O)C[C@@]12C [Fluocinonide] | 1.04 ± 0.63 | 1.4 ± 0.044 | 0.417 | 1.05 ± 0.067
24 | CCOC1O[C@H]([C@@H](COCc2ccccc2)OCc2ccccc2)[C@H](OCc2ccccc2)[C@H]1O (some centres not stated) [Tribenoside] | 1.42 ± 0.96 | 0.865 ± 0.056 | 0.667 | 1.01 ± 0.018
25 | CN(C)CCCN1c2ccccc2CCc2ccc(Cl)cc21 [Clomipramine hydrochloride] | 1.18 ± 0.38 | 0.947 ± 0.035 | 0.667 | 1.06 ± 0.014
26 | CN(C)CCCO[C@@H]1[C@H]2OC(C)(C)O[C@H]2O[C@@H]1[C@H](O)CO [Amiprilose hydrochloride] | 1.12 ± 0.66 | 1.08 ± 0.071 | 0.667 | 1 ± 0.02
27 | COc1cc2nc(N3CCN(C(=O)c4ccco4)CC3)nc(N)c2cc1OC [Prazosin hydrochloride] | 0.618 ± 0.16 | 1 ± 0.021 | 0.917 | 1.03 ± 0.04
28 | O=C1C(CC[S+]([O-])c2ccccc2)C(=O)N(c2ccccc2)N1c1ccccc1 (configuration not stated) [Sulfinpyrazone] | 1.21 ± 0.35 | 1.02 ± 0.03 | 0.833 | 1 ± 0.012

— the supplement of paper PMC7366291
